High-throughput results (PubChem)
MEX-5 binding = C. elegans MEX-5 TCR-2 RNA binding activity; MEX-5/FITC-TCR2 RNA binding, fluorescence polarization; hits give low values; activity score (negative = inhibition of binding), % at 10 µM; 300,000 tested, 0.38% active; Q9XUB2;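 active means inhibition past about -25% in most replicates, and total fluorescence under double the plate's negative control median, limit read from the data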
EBV gp42 block = inhibitors of Epstein-Barr virus glycoprotein 42; Q1HVG2; AID 1085; inhibition, % (tested at 21.74 µM); Fluorescence polarization binding assay, mP read-out; 220,000 tested, 0.42% active; in the data active means inhibition above about 50%
GLD-1 TGE inh = GLD-1-TGE RNA interaction inhibition (C. elegans) | Q17339 | purified GLD-1 + fluorescein TGE RNA, fluorescence polarization | inhibition, % at 5.96 µM | 320,000 tested, 0.44% active | AID 2280;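 active means percent inhibition above a per-plate cutoff, the plate mean of test compounds plus 3 SD, cut at about 30% in these data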
Target sequence (Q17339 whole entry, looked up): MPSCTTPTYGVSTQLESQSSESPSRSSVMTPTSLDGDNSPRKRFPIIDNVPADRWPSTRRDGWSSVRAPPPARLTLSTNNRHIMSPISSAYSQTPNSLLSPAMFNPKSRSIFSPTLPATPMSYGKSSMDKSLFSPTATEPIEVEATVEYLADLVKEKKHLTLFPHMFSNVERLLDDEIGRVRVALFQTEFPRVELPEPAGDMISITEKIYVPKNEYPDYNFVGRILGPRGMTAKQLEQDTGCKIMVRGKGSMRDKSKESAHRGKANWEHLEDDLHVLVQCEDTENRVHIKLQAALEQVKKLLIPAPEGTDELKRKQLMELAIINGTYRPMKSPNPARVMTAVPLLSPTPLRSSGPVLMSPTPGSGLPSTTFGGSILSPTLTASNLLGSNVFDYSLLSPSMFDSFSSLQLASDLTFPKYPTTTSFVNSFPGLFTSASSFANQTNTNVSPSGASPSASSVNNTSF
MCL1 BIM primary = disrupts human MCL1 binding to BIM-BH3 peptide; 320,000 tested, 0.68% active; GST-MCL1 / FITC-Bim-BH3 fluorescence polarization; inhibition, % at 10.9 µM;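 active means inhibition above the mean inhibition of all tested compounds plus 3 SD, set per campaign, cut at about 40% in these data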;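 further: higher means more loss of mP so more displacement of Bim peptide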
eLon inh = E. coli protease La inhibition; P0A9M0; 360,000 tested, 0.42% active; AID 602123; inhibition, % at 7.94 µM; purified E. coli Lon protease, fluorescence polarization; in the data active means inhibition above about 13%, passing the limit was not always enough
Bcl-xL primary = blocks human Bcl-xL binding to Bim BH3 peptide | Q07817 | GST-Bcl-xL / FITC-Bim BH3 peptide fluorescence polarization | inhibition, % at 10.9 µM | 320,000 tested, 0.7% active | AID 2129;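 active means inhibition above the mean of all tested compounds plus 3 SD, cutoff set per campaign, cut at about 30% in these data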;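 further: inhibitors lower millipolarization by displacing the labeled peptide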
eLon confirm = confirmation of E. coli Lon protease inhibitors; purified E. coli Lon, fluorescence polarization; inhibition, % at 7.94 µM; shares compounds with eLon inh; AID 602230; 1,400 tested, 31% active; in the data active means inhibition above about 16%
Hits are given with their value; - = inactive; ? = inconclusive; . = no result given; + = active, no number. Rows were chosen to be rich in hits. Some 1.5% of all compounds tested hit in one or more screens of this group.

SMILES	MEX-5 binding	EBV gp42 block	GLD-1 TGE inh	MCL1 BIM primary	eLon inh	Bcl-xL primary	eLon confirm
C=CCNC(=S)NNC(=O)CSc1nc2ccccc2s1	-	-	-	-	-	-	.
Cn1c2ccccc2c(=O)c2ccc(NCCc3cccs3)cc21	.	.	79	.	92	.	23
O=C(COC(=O)c1ccc(O)cc1)Nc1ccccc1	-	.	-	-	-	-	.
CC1(C(=O)NCCc2ccccc2)Cc2c(-c3cccc(C(N)=O)c3)ccnc2O1 (stereo not drawn)	.	.	.	.	-	.	.
NC(=O)c1ccc(NCCc2cccs2)cc1	.	.	.	.	-	.	.
CC(C)Cn1c(=O)c(C(=O)Nc2ccccc2S(N)(=O)=O)c(O)c2ccccc21	-	-	-	-	-	-	.
COc1ccc(CCNC(=O)c2ccccc2NC(=O)C2=C(C)OCCS2)cc1OC	-	.	-	-	-	-	.
CCOc1ccccc1N1CCN(Cc2ccc(Br)s2)CC1	-	-	-	-	28	-	-
N#CC1(NC(=O)COC(=O)c2ccccc2[N+](=O)[O-])CCCCC1	-	.	-	-	-	-	.
CCOC(=O)c1ccc(COC(=O)c2ccc3c(c2)-c2ccccc2C3=O)cc1	-	-	-	-	-	-	.
CCN(CC)S(=O)(=O)c1cccc(NC(=O)c2ccc(SC)cc2OC)c1	-	-	-	-	-	-	.
CCCCc1nc2cc(C(=O)N3CCN(c4cnccn4)CC3)ccc2o1	-	.	-	-	85	-	-
O=C(Nc1ccc(S(=O)(=O)N2CCCC2)cc1)c1ccc(F)cc1	.	.	.	.	-	.	.
O=C(CCN1C(=O)C2C3C=CC(C3)C2C1=O)NC1CCCCC1 (stereo not drawn)	-	.	-	-	20	-	-
O=c1oc2ccccc2c(O)c1Sc1c(O)c2ccccc2oc1=O	.	.	.	.	28	.	35
COC/C=C/C1=CC2=CC(=O)C(C)(OC(=O)c3cnc4ccccc4n3)C(=O)C2=CN1CCCOC(C)C (stereo not drawn)	-	-	-	-	-	-	.
COC(=O)c1ccc(-n2c(C)ccc2-c2ccccc2)cc1	-	-	-	-	-	-	.
N#Cc1c(N2CCCC2)nc(N)c2c(N)nc(N3CCCC3)cc12	-	-	-	-	51	-	-
Cc1[nH]c2ccccc2c1/C=N/NC(=O)c1cccc(F)c1	-	-	-	-	31	-	-
O=C1c2ccccc2-c2onc3ccc(N4CCCC4)c1c23	?	-	.	.	160	.	-
CC1(C)CC(=O)C(C(=S)Nc2ccccc2)=C(NC2CC(C)(C)NC(C)(C)C2)C1	-	-	-	-	58.8	-	-
COc1ccc(N2CCN(c3cc(C(=O)Nc4cc(OC)c(OC)c(OC)c4)ncn3)CC2)cc1OC	.	.	.	.	12	.	-
O=C(Oc1ccc2c3c(c(=O)oc2c1)CCCC3)c1cccs1	-	-	-	-	18	-	25
Cc1ccc(C(=O)Nn2cnnc2)cc1S(=O)(=O)N1CCOCC1	-	-	-	-	-	-	.
O=C(NCc1ccco1)Nc1ccc(Br)cc1	-	-	-	-	-	-	.
SMILES	MEX-5 binding	EBV gp42 block	GLD-1 TGE inh	MCL1 BIM primary	eLon inh	Bcl-xL primary	eLon confirm
N#Cc1ccc(NC(=O)COC(=O)c2cccnc2Cl)cc1	.	.	-	.	-	.	.
CC(=NC1CC1)c1c(-c2ccccc2)[nH]n(-c2nc3ccccc3s2)c1=O	-	-	-	-	-	-	.
CCN(CC)S(=O)(=O)c1ccc(N2CCCC2)c(NS(=O)(=O)c2ccccc2)c1	-	-	-	-	-	-	.
COc1cc(C(=O)N/N=C(\C)c2ccc(NC(=O)Cc3ccccc3)cc2)ccc1O	.	.	.	.	-	.	.
COC/C=C/C1=CC2=CC(=O)C(C)(OC(=O)c3cnc4ccccc4n3)C(=O)C2=CN1CCOC (stereo not drawn)	-	.	-	-	29.5	-	-
O=C(C/C=N\OCc1ccc([N+](=O)[O-])cc1)Nc1ccc(Br)cc1	-	-	-	-	17	-	-
CN=C(c1ccc(C)cc1)n1c(=S)nc(-c2ccc(C)cc2)n(C)c1=S	-	-	-	-	-	-	.
NNC(=O)CCn1c2ccccc2c2ccccc21	-	-	-	-	21	-	-
Cc1ccc(C2N(c3ccccc3)C(=O)N3CCCN23)cc1 (stereo not drawn)	-	-	-	-	36.0	-	-
CCN(CC(=O)Nc1c(F)cccc1F)C(=O)c1cc2ccccc2oc1=O	-	.	-	-	22.8	-	-
CCN(Cc1ccncc1)Cc1c(O)ccc2cc(Br)ccc12	-	-	.	.	-	.	.
O=c1c2cc([N+](=O)[O-])ccc2nc2n1CCCC2	-	.	-	-	19	-	-
CN1CCN(C(=S)c2ccc(Br)cc2)CC1	-	-	-	-	-	-	.
CCC/C(=N/NC(=O)c1nnn(-c2nonc2N)c1CN1CCCCC1)c1ccccc1	-	.	-	-	13.3	-	-
O=C(NN=Cc1ccccc1Cl)c1ccc([N+](=O)[O-])cc1	.	.	.	.	-	.	.
CC(=O)Nc1ccc(NC(=O)CSc2ccc(C(F)(F)F)cc2[N+](=O)[O-])cc1	-	-	-	-	-	-	.
Cc1ccc(C=C2C(=O)c3ccccc3C2=O)s1	-	-	-	-	-	-	.
c1cncc(Nc2c3ccccc3nc3ccccc23)c1	-	.	-	-	25	-	-
Cc1ccccc1OCCN(C#N)c1nc(N(C)C)nc(N(C)C)n1	-	-	-	-	-	-	.
O=C(c1ccco1)N1CCN(C(=O)c2cc(-c3ccccc3)nc3ccccc23)CC1	-	-	-	-	-	-	.
CC(Nc1cccc2ccccc12)C(=O)N/N=C/c1ccccn1 (stereo not drawn)	-	-	-	-	24.0	-	-
CC(C)Cn1c(=O)c(C(=O)Nc2ccncc2)c(O)c2ccccc21	-	.	-	-	34.7	-	22.6
Cc1ccc(C(=O)C[n+]2cccc3ccccc32)cc1	-	-	-	-	-	-	.
Cc1ccc(NC(=O)N(Cc2ccc3c(c2)OCO3)Cc2cc3cc4c(cc3[nH]c2=O)OCCO4)cc1	-	-	-	-	15	-	-
COc1ccc(S(=O)(=O)N2CCN(Cc3ccc4c(c3)OCO4)CC2)cc1	-	.	-	-	43	-	-
